Reference: ChEMBL document CHEMBL3988442, “University of Dundee, Small-Polar-MMV Screening Library” (2021)

Molecular target: AMP-activated protein kinase, AMPK (Homo sapiens) (UniProt P54646+O43741+P54619+Q9UGJ0+Q9Y478+Q13131+Q9UGI9)
Assay: AMP-dependent Kinase enzyme assay. An in vitro enzyme assay that detects ADP turnover that is directly proportional to AMPK activity. This uses naive AMPK that is activated during the assay with MK-8722
Type: functional
Design: scale not given: direction of the effect not stated beside the values
Conditions: 30 µM

| SMILES | Percent Effect [%] |
| --- | --- |
| Cc1nc(CN2CCC(c3cc(N4CCCC4)ncn3)CC2)cs1 | 2.88 |
| CCCOc1ccc2c(c1)OCC(CNC1CCc3ncnn3C1)=C2 (stereo not given) | 10.2 |
| O=C1CCCN1C1CCCN(CCn2cc(Cl)cn2)C1 (stereo not given) | 7.29 |
| CN(Cc1nc2ccccc2[nH]1)C(=O)CN(C)c1ccccc1 | -1.06 |
| COC(=O)c1cccc(S(=O)(=O)NCC(c2ccco2)N2CCCC2)c1 (stereo not given) | -6.45 |
| Cc1ccc(Br)cc1C(=O)Nc1cc(C(N)=O)n(C)c1 | 0.519 |
| NC(=O)NC1CCN(Cc2ccc(Br)c(F)c2)CC1 | 4.07 |
| CC1CCC(O)(CSc2nnnn2C)CC1 (stereo not given) | 3.45 |
| Cc1ccc(C(=O)NC2CCCN(S(C)(=O)=O)C2)c(=O)[nH]1 (stereo not given) | -0.668 |
| CNC(=O)c1cc(NC(=O)Nc2cnn(CC(C)C)c2)ccc1F | -5.42 |
| CC(NC(=O)N1CCCC1)c1ccc(S(N)(=O)=O)cc1 (stereo not given) | 9.72 |
| CCOc1ccccc1C(C(=O)O)N(C)Cc1nnc(C)o1 (stereo not given) | 4.89 |
| c1cnc(N2CCCC(Cc3nccs3)C2)nc1 (stereo not given) | 0.818 |
| CCc1nn(C)c(Cl)c1CN1CCCC2(CC1)CN(C)C(=O)O2 (stereo not given) | -9.39 |
| CNc1ccc(C2CN(c3cc(C)ncn3)CCO2)nc1 (stereo not given) | 10.8 |
| COc1cc(NC2CCCN(c3ncccc3C#N)C2)cc(OC)c1 (stereo not given) | -37.2 |
| Cc1nc(COC(=O)c2cccc3c2OCCO3)no1 | -12.1 |
| CCc1ocnc1C(=O)N1CCC2(CCCN(CC(C)(C)C)C2=O)C1 (stereo not given) | 9.83 |
| O=C(c1ccnc(-n2cnnc2)c1)N1CCCC2(CCOC2)C1 (stereo not given) | -4.79 |
| CC(C)(CNC(=O)c1ccco1)CNC(=O)c1ccco1 | -2.53 |
